# Test results reported in PMC7862700, “An all-to-all approach to the identification of sequence-specific readers for epigenetic DNA modifications on cytosine”.
# Columns and labels:
# Assay in all cases: DAPPL (digital affinity profiling via proximity ligation, sequencing); 10 mM Tris-HCl pH 7.5, 50 mM NaCl, 1 mM DTT, 4% glycerol, room temperature, 30 min; GST-TFs on glutathione beads, 16-mer random dsDNA library, 0.1% formaldehyde crosslink after washing; high values mean tight binding
# Conditions in all cases: protein: recombinant; tags: N-terminal GST; dsDNA, one strand shown
# FLI1 = target: T1, FLI1 (Homo sapiens, UniProt Q01543 1-452)
# T1 sequence: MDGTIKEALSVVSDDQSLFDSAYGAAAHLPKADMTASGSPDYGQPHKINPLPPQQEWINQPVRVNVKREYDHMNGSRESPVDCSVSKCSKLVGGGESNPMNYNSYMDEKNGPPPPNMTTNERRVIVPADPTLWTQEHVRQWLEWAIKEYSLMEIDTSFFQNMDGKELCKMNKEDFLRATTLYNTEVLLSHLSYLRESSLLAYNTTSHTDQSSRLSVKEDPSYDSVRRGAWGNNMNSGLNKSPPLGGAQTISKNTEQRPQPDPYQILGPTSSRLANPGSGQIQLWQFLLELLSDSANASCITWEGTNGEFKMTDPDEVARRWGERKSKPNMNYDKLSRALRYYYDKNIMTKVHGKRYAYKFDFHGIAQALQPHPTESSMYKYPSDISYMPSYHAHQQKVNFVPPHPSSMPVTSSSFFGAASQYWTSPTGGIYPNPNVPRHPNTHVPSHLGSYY
# How it was run: (§1)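 Pools of DNA-barcoded human transcription factors, expressed in yeast as GST fusions on glutathione beads and combined with a tag-only sample, were incubated with 200 nmole of a 16-mer random double-stranded DNA library. Incubation took 30 min at room temperature in Tris/NaCl/DTT/glycerol buffer and was followed by washing, 0.1% formaldehyde crosslinking, proximity ligation (BsaI/T4 ligase, 1 h, 37 °C), PCR amplification and sequencing on an Illumina NextSeq500. Binding signal is the ratio of a hexamer's read frequency for a factor to its frequency for the tag-only sample.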
# ELK1 = target: T2, ELK1 (Homo sapiens, UniProt P19419 1-428)
# T2 sequence: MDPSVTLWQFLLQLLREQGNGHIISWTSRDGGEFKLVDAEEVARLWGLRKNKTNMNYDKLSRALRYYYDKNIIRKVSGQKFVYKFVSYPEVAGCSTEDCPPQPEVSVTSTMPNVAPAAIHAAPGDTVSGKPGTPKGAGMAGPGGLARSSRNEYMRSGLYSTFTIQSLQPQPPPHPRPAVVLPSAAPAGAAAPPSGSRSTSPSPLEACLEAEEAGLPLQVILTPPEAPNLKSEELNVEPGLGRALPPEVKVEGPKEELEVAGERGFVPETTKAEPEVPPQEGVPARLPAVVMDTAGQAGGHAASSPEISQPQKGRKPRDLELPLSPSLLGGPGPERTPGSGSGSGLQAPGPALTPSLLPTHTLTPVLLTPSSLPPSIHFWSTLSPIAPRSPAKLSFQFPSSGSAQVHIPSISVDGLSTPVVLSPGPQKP
# How it was run: as §1
# GABPA = target: T3, GABPA (Homo sapiens, UniProt Q06546 1-454)
# T3 sequence: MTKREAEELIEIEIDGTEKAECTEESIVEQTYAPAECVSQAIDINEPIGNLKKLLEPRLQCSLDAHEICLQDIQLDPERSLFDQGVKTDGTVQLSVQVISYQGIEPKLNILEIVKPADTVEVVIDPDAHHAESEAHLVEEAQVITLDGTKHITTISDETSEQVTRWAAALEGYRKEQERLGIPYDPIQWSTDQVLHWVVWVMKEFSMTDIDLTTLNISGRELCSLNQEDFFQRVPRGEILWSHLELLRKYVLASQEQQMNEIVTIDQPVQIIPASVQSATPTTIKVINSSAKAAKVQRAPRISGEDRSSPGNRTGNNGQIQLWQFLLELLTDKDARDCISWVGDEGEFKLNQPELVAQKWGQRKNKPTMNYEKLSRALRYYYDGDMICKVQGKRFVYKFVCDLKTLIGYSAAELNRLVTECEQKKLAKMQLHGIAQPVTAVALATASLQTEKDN
# How it was run: as §1
# ERG = target: T4, ERG (Homo sapiens, UniProt P11308 1-479)
# T4 sequence: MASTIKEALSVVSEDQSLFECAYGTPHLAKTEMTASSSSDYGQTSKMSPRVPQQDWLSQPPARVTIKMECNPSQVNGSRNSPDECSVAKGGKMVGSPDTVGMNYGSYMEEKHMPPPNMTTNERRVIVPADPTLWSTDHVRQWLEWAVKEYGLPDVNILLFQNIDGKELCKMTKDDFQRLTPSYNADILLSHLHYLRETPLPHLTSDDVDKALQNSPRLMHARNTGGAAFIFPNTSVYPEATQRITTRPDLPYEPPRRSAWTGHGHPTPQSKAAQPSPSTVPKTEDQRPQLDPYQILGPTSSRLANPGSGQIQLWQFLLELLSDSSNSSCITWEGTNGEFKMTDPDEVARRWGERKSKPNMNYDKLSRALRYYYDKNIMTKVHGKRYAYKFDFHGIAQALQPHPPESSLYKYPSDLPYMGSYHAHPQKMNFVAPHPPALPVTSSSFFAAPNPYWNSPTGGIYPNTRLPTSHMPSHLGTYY
# How it was run: as §1
# ELF1 = ELF1 (Homo sapiens, UniProt P32519 1-619)
# ELF1, sequence (P32519 whole entry): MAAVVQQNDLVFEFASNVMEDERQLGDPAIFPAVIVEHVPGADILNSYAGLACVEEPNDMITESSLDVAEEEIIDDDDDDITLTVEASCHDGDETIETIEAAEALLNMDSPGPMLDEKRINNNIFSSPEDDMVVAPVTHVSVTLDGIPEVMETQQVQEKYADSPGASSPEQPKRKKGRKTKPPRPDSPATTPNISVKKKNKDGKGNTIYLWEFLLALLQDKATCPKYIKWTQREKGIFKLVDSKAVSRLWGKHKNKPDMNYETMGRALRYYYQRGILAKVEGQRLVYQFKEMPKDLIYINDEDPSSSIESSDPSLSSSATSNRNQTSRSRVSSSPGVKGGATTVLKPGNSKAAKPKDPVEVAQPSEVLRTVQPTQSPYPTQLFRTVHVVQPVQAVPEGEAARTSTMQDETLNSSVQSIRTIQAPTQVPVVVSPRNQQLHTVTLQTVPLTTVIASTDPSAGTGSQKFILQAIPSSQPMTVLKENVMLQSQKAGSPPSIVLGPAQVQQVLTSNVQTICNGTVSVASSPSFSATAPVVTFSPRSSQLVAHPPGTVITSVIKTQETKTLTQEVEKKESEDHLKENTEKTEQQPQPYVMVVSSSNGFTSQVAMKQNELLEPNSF
# How it was run: as §1
# EHF = target: T5, EHF (Homo sapiens, UniProt Q9NZC4 1-300)
# T5 sequence: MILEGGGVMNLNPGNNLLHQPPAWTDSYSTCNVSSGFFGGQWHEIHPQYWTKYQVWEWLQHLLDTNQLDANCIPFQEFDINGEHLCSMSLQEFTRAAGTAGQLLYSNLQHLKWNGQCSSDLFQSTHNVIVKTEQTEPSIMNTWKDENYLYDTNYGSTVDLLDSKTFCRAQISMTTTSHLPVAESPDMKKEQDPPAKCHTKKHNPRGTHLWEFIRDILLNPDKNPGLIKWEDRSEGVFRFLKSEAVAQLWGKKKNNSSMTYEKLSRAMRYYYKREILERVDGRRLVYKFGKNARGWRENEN
# How it was run: as §1
# SPI1 = SPI1 (Homo sapiens, UniProt P17947 1-270)
# How it was run: as §1
# SPIB = SPIB (Homo sapiens, UniProt Q01892 1-262)
# SPIB, sequence (Q01892 whole entry): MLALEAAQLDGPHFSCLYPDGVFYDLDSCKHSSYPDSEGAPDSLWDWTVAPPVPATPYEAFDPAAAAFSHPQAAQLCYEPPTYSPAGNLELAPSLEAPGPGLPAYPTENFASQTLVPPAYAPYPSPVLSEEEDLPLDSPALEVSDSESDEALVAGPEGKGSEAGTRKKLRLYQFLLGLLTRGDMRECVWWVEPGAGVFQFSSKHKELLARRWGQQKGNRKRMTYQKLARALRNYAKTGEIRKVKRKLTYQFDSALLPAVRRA
# How it was run: as §1
# ELK3 = target: T6, ELK3 (Homo sapiens, UniProt P41970 1-407)
# T6 sequence: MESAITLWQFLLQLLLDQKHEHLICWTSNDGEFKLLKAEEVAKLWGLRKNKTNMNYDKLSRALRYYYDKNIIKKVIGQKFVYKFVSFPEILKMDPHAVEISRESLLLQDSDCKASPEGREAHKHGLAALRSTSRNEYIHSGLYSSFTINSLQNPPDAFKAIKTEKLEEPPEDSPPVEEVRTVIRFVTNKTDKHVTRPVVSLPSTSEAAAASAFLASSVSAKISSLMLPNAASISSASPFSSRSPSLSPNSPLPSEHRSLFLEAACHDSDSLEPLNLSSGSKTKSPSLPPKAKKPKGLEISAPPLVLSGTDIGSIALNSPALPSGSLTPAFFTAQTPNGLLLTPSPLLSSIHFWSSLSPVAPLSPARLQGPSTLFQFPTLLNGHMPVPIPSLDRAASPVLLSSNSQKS
# How it was run: as §1
sequence,measurement,setting,value
ACTATA,binding signal,FLI1,"1.37 fold enrichment (6-mer frequency, TF over GST control)"
same,binding signal,ELK1,"1.28 fold enrichment (6-mer frequency, TF over GST control)"
same,binding signal,GABPA,"1.33 fold enrichment (6-mer frequency, TF over GST control)"
same,binding signal,ERG,"1.31 fold enrichment (6-mer frequency, TF over GST control)"
same,binding signal,ELF1,"1.33 fold enrichment (6-mer frequency, TF over GST control)"
same,binding signal,EHF,"1.29 fold enrichment (6-mer frequency, TF over GST control)"
same,binding signal,SPI1,"1.43 fold enrichment (6-mer frequency, TF over GST control)"
same,binding signal,SPIB,"1.28 fold enrichment (6-mer frequency, TF over GST control)"
same,binding signal,ELK3,"1.29 fold enrichment (6-mer frequency, TF over GST control)"
